Screening data (PubChem)
GIRK2 act = GIRK2 channel activation; P48051; HEK293-GIRK2 thallium flux, Thallos fluorescence, MPD; calls only for hits at 25 µM; 63,000 tested, 0.05% active; AID 1259325; call rule not given here
Target sequence (P48051 whole entry, looked up): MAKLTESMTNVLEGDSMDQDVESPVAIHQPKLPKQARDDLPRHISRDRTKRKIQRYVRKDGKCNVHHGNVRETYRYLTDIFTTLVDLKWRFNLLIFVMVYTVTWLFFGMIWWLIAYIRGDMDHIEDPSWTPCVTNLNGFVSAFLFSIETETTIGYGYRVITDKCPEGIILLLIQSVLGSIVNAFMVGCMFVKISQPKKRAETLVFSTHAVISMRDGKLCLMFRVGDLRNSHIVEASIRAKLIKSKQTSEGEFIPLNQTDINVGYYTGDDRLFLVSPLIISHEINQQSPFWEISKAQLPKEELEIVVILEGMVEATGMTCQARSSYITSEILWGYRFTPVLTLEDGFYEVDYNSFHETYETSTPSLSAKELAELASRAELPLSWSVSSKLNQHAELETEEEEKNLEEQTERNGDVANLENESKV
The depositor's hits bear a star; i = inactive; + = active, no number. The entries come from a sample that favours hits as a whole.

SMILES	GIRK2 act
O=C(CNC(=O)c1ccc(=O)[nH]c1)Nc1ccc(-n2cnnn2)cc1	i
Cn1nc(-c2cccs2)cc1C(=O)NCCc1c[nH]c2ccccc12	i
C/C(=C\c1ccccc1)C(=O)NC1CCN(c2ccc(-c3ccccc3F)nn2)C1 (stereo not drawn)	i
CCCc1cc(=O)[nH]c(-n2nc(-c3cccs3)cc2NC(=O)c2ccc3c(c2)OCO3)n1	i
COc1ccccc1-n1nnc(C(=O)Nc2nc(C)cs2)c1-c1ccccn1	+
CN(C)CCNc1ncnc2[nH]ncc12	i
COc1cc(OC)c(NC(=O)c2nnn(-c3ccccc3C)c2-c2ccncc2)cc1Cl	+
CCOC(=O)c1cn[nH]c1S(=O)(=O)N1CCN(c2ccc(C(C)=O)cc2)CC1	i
Cc1cccc2sc(OC3CCN(C(=O)Cn4cnc5ccccc5c4=O)CC3)nc12	i
O=C(CCc1ccccc1)Nc1cc(N2CCCC2)ncn1	i
CCOC(=O)c1cn[nH]c1S(=O)(=O)N1CCN(c2cccc(C)c2)C(C)C1 (stereo not drawn)	+
COC(=O)c1cc(OCc2cccc(OC)c2)c2cc(OC)ccc2n1	i
Cc1ccccc1-n1nnc(C(=O)NCc2ccc(Br)cc2)c1-c1ccncc1	i
CCc1ccc(NC(=O)Cn2cc(S(=O)(=O)c3ccccc3)c(=O)c3cc(OC)ccc32)cc1	i
CCCCS(=O)(=O)N1CC2(COC(C)(C)OC2)C1	i
O=C(NCCc1ccccc1)c1sccc1S(=O)(=O)N1CCN(c2ccccc2)CC1	i
Cc1noc(C)c1S(=O)(=O)N1CCCC(COCc2ccccc2)C1 (stereo not drawn)	i
CC(C)CC(=O)NCC(c1ccco1)N1CCOCC1 (stereo not drawn)	i
COCCCNC(=O)CSc1nc(-c2cccc(F)c2)[nH]c1-c1ccccc1	+
CCN(CC)c1ccc(-c2noc(CN3CCN(c4ccccc4Cl)CC3)n2)cn1	i
COc1ccc(-c2cc(N3CCC(C(=O)Nc4ccccn4)CC3)ncn2)cc1	i
O=C(Cc1ccc(NC(=O)NCc2ccc(F)cc2)cc1)NC1CC1	i
CCn1c(SCC(=O)N2CCN(c3ccccc3)CC2)nnc1-c1c(C)nc2sccn12	i
CCOC(=O)C1=C(C)N=c2s/c(=C/c3cn(C)nc3C)c(=O)n2C1c1ccc(OC)cc1 (stereo not drawn)	i
O=C(CSc1nnc(N2CCN(C(=O)c3ccccc3F)CC2)s1)NCc1ccco1	i
SMILES	GIRK2 act
Cc1ccc(-n2ccnc(SCC(=O)NCc3ccccc3)c2=O)cc1	i
Cn1cc(CC(=O)N2CCN(S(=O)(=O)C3CC3)CC2)c2ccccc21	i
O=C(Nc1nc2ccccc2s1)c1ccc2nccnc2c1	i
CCn1c(=O)c2c(nc3n(-c4ccccc4OC)c(-c4ccccc4)cn23)n(C)c1=O	+
O=C(Nc1nccs1)c1nnn(-c2ccccc2)c1-c1ccccn1	i
COc1ccc(-c2nc(SCC(=O)NCC3CCCO3)c(-c3ccc(C)cc3)[nH]2)cc1OC (stereo not drawn)	i
CC(=O)Oc1ccc2c(=O)c(Oc3ccc(Cl)cc3)coc2c1	i
COc1ccc(N2C(=O)C3N=NN(Cc4cc(OC)ccc4Br)C3C2=O)cc1 (stereo not drawn)	i
C[C@@H]1C[C@H]2O[C@@]3(O[C@@H]2C(C)(C)O)C(O)[C@@]2(C)C4CCC5C(C)(C)[C@@H](OC6OC[C@H](O)[C@@H](O)[C@@H]6O)CC[C@@]56C[C@@]46CC[C@]2(C)C13 (stereo partly drawn)	i
COc1ccc(C2(CNC(=O)CN3C(=O)c4ccccc4C3=O)CCOCC2)cc1	i
CONC(=O)c1nnn(-c2ccc(Cl)cc2)n1	i
Cn1cccc1CN(Cc1cccs1)C(=O)c1ccc2nsnc2c1	i
COc1ccc(CNC(=O)Cn2cc(-c3nc(-c4ccc(Cl)cc4)no3)ccc2=O)cc1	i
Cc1cc(C)n(-c2ccc(=O)n(CCNC(=O)c3cncc(Br)c3)n2)n1	i
Cc1ccc(S(=O)(=O)CCCC(=O)N(CCN(C)C)c2nc3ccc(C)cc3s2)cc1	i
CCc1noc(-c2ccnc(SCC(=O)Nc3ccc(OC)cc3)c2)n1	i
O=C(NCCOc1cc(N2CCCC2)ncn1)c1ccccc1	i
O=C(Nc1ccc(S(=O)(=O)N2CCOCC2)cc1)c1ccsc1	i
COc1ccccc1-n1nnc(C(=O)OCc2ccccc2Cl)c1C	i
NC(=O)Cc1csc(NC(=O)c2coc(NC(=O)c3ccccc3)n2)n1	i
CC1CC(C)CN(S(=O)(=O)c2ccc(C(=O)N(C)c3ccccc3)cc2)C1 (stereo not drawn)	i
COc1ccccc1-c1coc2c3c(ccc2c1=O)OCN(C(C)C)C3	i
CCCCOc1ccc(C(=O)N(Cc2ccco2)c2nc3ccc(S(C)(=O)=O)cc3s2)cc1	i
COc1ccccc1-n1nnc(C(=O)NCC2COCCO2)c1-c1ccccn1 (stereo not drawn)	i
Cc1ccccc1-n1nnc(C(=O)Nc2nccs2)c1-c1ccncc1	i
SMILES	GIRK2 act
O=C(Nc1ccc2c(c1)OCCO2)c1nnn(-c2ccccc2Cl)c1-c1ccccn1	+
CS(=O)(=O)c1ccc2nc(N(Cc3ccco3)C(=O)c3ccc(Br)s3)sc2c1	i
CCOC(=O)C1=C(C)N=c2s/c(=C/c3c(C)nn(C)c3C)c(=O)n2C1c1ccccc1 (stereo not drawn)	+
Cc1cc(C(O)CCNC(=O)c2cc(-c3ccco3)on2)c(C)o1 (stereo not drawn)	i
COc1cc(/C=C2\SC(=S)N(c3cccc(O)c3)C2=O)ccc1O	i
COc1ccc(NC(=O)c2nnn(-c3ccccc3C)c2-c2ccncc2)c(C)c1	+
O=C(Cn1ccc2ccccc21)Nc1cc(N2CCN(Cc3ccccc3)CC2)ncn1	i
OC(COCC1CC2CCC1C2)CN1CCN(Cc2ccccc2)CC1 (stereo not drawn)	i
COc1cc(/C=C2\SC(=S)N(c3ccc(O)cc3)C2=O)ccc1O	i
CCOc1ccccc1NC(=O)N1CC(c2nc(-c3ccccn3)no2)C1	i
O=C1/C(=C/c2cccc(O)c2)SC(=S)N1c1ccccc1O	i
COc1cccc(-n2nnc(C(=O)NCc3ccc(C(C)C)cc3)c2-c2ccncc2)c1	i
Cc1[nH]ncc1CNC(=O)c1nnn(-c2ccccc2Cl)c1-c1ccccn1	i
Cc1nc(N2CCN(C(=O)c3ccc4c(c3)OCO4)CC2)cc(-n2cccn2)n1	i
COc1ccc(NC(=O)CSc2nc3c(-c4ccc(C)cc4)csc3c(=O)n2C)cc1OC	i
OCCN(CCO)CC(O)COc1cccc2ccccc12 (stereo not drawn)	i
Cc1ccccc1-n1nnc(C(=O)N2CCN(S(C)(=O)=O)CC2)c1-c1ccncc1	i
CCOCC(=O)Nc1cc(C)nn1-c1nc(-c2ccc(F)cc2)cs1	i
COc1ccc(F)cc1S(=O)(=O)N1CCN(c2ccc(-c3ccccc3)nn2)CC1	i
Cc1nn(C2CCS(=O)(=O)C2)c(C)c1N1CCN(C(=O)/C=C/c2ccco2)CC1 (stereo not drawn)	i
Cc1nc(C)c(C(=O)Nc2ccc3nc(C)n(-c4ccccc4)c(=O)c3c2)s1	i
CCOC(=O)Cn1c(=O)c2c(nc3n(-c4ccccc4OC)c(-c4ccccc4)cn23)n(C)c1=O	i
CCOC(=O)N1CCC(NC(=O)Cn2ccc3ccccc32)CC1	i
O=C(COc1cccc(C(F)(F)F)c1)Nc1cc(-n2cccn2)ncn1	i
COc1cc(/C=C2/SC(=S)N(c3ccccc3Cl)C2=O)ccc1O	+
